Measurements as given in PubChem BioAssay AID1347044 (National Center for Advancing Translational Sciences (NCATS), 2019).
The whole screen tested about 1,400 compounds, of which about 1,100 (79%) were called active. Roughly 20% stayed inconclusive and do not appear here. Calls follow the shape of the full dose curve. So high a share suggests a set chosen from earlier hits. The list is a sample of the results.

molecular target: Atrial natriuretic peptide receptor 1 (Homo sapiens) (UniProt P16066); assay: Natriuretic polypeptide receptor (hNpr1) antagonism - Confirmation; details: HEK293 hNpr1 cGMP GloSensor luminescence, ANP-stimulated; series mostly up to 57.6 µM; activity change, negative = inhibition: at the top concentration; also: nearly all actives have a fitted effect of over 70% in size
Sequence (P16066 whole entry, looked up, the tested form may be a part): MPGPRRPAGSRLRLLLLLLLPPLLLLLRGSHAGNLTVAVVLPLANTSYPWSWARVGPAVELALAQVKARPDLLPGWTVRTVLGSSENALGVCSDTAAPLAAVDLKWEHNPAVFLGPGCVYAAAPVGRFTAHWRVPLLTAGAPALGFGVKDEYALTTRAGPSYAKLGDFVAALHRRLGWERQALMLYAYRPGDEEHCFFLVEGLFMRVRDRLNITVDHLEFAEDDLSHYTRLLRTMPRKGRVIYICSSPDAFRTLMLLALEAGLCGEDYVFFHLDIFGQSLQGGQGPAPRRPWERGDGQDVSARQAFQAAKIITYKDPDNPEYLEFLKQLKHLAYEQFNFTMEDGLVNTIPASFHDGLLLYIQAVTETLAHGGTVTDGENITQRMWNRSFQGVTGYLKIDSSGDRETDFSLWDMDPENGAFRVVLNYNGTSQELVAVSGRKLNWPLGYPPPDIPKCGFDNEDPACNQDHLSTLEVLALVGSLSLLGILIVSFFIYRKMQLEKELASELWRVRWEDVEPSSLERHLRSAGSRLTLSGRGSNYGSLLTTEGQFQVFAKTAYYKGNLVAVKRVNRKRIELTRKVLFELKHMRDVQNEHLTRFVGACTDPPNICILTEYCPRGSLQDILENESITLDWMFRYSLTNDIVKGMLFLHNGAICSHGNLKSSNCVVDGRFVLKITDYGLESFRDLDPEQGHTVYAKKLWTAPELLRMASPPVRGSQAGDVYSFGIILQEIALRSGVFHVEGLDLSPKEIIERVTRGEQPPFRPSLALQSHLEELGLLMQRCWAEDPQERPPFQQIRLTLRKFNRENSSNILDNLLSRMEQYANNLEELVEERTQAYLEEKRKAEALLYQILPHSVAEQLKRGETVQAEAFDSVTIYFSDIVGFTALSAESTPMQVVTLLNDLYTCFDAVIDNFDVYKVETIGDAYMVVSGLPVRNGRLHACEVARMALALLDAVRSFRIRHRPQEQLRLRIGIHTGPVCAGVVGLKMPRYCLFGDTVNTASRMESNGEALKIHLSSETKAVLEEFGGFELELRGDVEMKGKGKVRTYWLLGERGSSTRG
Description: In order to identify small molecular compounds that inhibit the hNpr1 receptor we developed a high-throughput assay to measure inhibition of the guanylate cyclase activity of the receptor. cGMP production was measured using a circular permutated Firefly luciferase (FLuc) enzyme functionally linked to the cGMP binding domain of human phosphodiesterase 5 (GloSensor technology pGS-40F, (Fan, F. et al. 2008). The cGMP-sensor was expressed in human embryonic kidney 293 (HEK-293) cells and FLuc activity was measured after stimulation with hNrp agonist peptide. hNrp agonists activates the receptor's associated guanylyl cyclase (GC) domain producing cGMP which then binds to the GloSensor resulting in FLuc activation, the enzymatic activity of which can be measured as bioluminescence with addition of luciferin substrate. A cytotoxicity counter-screen using the HEK-hNpr1-cGMP-sensor cells was also performed on the follow-up compounds. F. Fan, B. F. Binkowski, B. L. Butler, P. F. Stecha, M. K. Lewis, K. V. Wood, Novel genetically encoded biosensors using firefly luciferase. ACS Chem Biol 3, 346-351 (2008).
PROTOCOL TABLES (as described by Inglese J, Shamu CE and Guy RK. 2007) SEQUENCE No. (e.g., 1, 2, 3, etc.); PARAMETER (e.g., Cells, Incubation, Reagent, etc.); VALUE and DESCRIPTION. GLOSENSOR PROTOCOL 1. Cells. Seed 1500 HEK293 cGMP-sensor cells expressing hNpr1 per well in 4uL into Greiner 1536-well white/solid bottom high base, tissue culture-treated plates. 2. Incubation. Incubate plated cells at 37C in 5% CO2, 95% RH overnight. 3. Reagent. Add 1uL per well GloSensor reagent from Promega (2% final concentration) or CO2 independent media vehicle control to respective columns of Greiner 1536-well plates. 4. Incubation. Incubate plated cells at room temperature for 2 h, protect from light. 5. Compounds. Library compounds and A-71915 control added at 23 nL per well, transferred by Pin Tool. 6. Incubation. Incubate plated cells for 30 min. at room temperature, protect from light. 7. Detector. GloSensor baseline pre-read luminescence measured using CCD-based camera (Viewlux). 8. Compound. Add 1uL of hNppA peptide to 0.1 nM final concentration to stimulate hNpr1 or CO2 independent media as vehicle control. 9. Incubation. Incubate treated cells at room temperature for 20 min., protect from light. 10. Detector. GloSensor post-hNppA luminescence measured using CCD-based camera (Viewlux). NOTES (numbers refer to Sequence numbers above) 1. HEK293 cells expressing hNpr1 and GIP/pGS-40F grown to 85-95% confluence (48-72 h) in T175 culture flasks (CO2 independent media supplemented with 10% FBS, 1% Pen/Strep antibiotics and 1 ug/mL puromycin). Trypsinize and harvest cells from T175 culture flasks and filter through 40 um cell strainer. Cells counted with Invitrogen Countess (30,000,000 - 50,000,000 cells/flask). Cells diluted to a final concentration of 375 cells/uL in CO2 independent media and a Millipore multidrop used to dispense 1500 cells per well (4uL/well) into 13 1536-well Greiner White/Solid bottom, high base tissue-culture treated (TC) plates and one Aurora 1536-well Black/Clear bottom, low base, TC plate (for visual inspection of cell health throughout the duration of the assay). 2. Cells incubated overnight at ambient temperature, 24 h. at 37C in 95% RH incubator protected from light, covered with metal lid with gas-exchange holes. 3. Prepare GloSensor Reagent (Promega): Reconstitute GloSensor luciferase substrate by adding 8.2mL Hepes buffer to 250mg substrate, mix well, protect from light and stored at -80C. Prepare a fresh 12% GloSensor solution in CO2 independent supplemented plating media (see above). Mix well and store at ambient temperature, protected from light. 1uL 12% GloSensor Luciferase Reagent added (2% final concentration) to respective columns of 13 x 1536-well Greiner plate with BioRaptr, 1uL CO2 independent plating media added to respective columns as vehicle control with BioRaptr. 4. […]
Potency is read from the fitted curve at half-maximal effect.

SMILES | Potency | activity change, negative = inhibition
CC(C)c1cc(C(=O)N2CCC(n3cc(-c4ccccn4)nn3)CC2)n(C)n1 | 13.7 µM (active) | –
Cc1noc(C)c1-c1cc(-c2ccccc2Oc2ccccc2)cn2cncc12 | 19.8 µM (active) | –
O=C(NCc1nnc2cc(-c3nc(C4CC4)no3)ccn12)c1ccc(F)cc1Cl | 17.2 µM (active) | –
CN(Cc1csc(-c2ccccc2)n1)c1cc(C2CC(O)C2)nc(N)n1 (stereo not drawn) | 2.43 µM (active) | –
Cc1cccc(CN2CCc3nc(C(=O)Nc4ccc(Cl)cc4)oc3CC2)c1 | 9.94 µM (active) | –
Cc1ccc(C(=O)N2CCN(c3cc(-c4ccc(Cl)cc4)[nH]n3)CC2)c(C)c1 | 6.11 µM (active) | –
COc1ccc(CC(=O)N2CCC(Cc3nc(-c4ccccc4)no3)CC2)cc1OC | 12.2 µM (active) | –
O=C(NCC1CC1)c1nc2c(o1)CCN(Cc1cccc(F)c1F)CC2 | 28 µM (active) | –
Cc1cc(N2CCCC(Cn3cc(Cc4ccccc4)nn3)C2)nc(N)n1 (stereo not drawn) | 6.11 µM (active) | –
O=C(c1ccccc1)N1CCNc2cnc(Nc3cccc(C(F)(F)F)c3)nc2C1 | 31.4 µM (active) | –
Cc1cc(CNC(=O)c2ccc(-c3ccccc3Cl)o2)n(C)n1 | 24.3 µM (active) | –
O=C(Cc1c[nH]c2ncc(-c3ccccc3F)cc12)N1CCOCC1 | 31.4 µM (active) | –
COC(=O)c1cccc(NC(=O)CCNc2c(C)nc3cnccn23)c1 | 21.7 µM (active) | –
O=C(c1ccc(Cl)cc1)N1CCCC(n2cc(-c3nc(-c4ccccc4)no3)nn2)C1 (stereo not drawn) | 19.3 µM (active) | –
CCN(CCCNC(=O)c1nnn2cc(-c3ccccc3)[nH]c(=O)c12)c1ccccc1 | – | -27.6% (inactive)
Cc1nc(-c2ccncc2)ncc1C(C)Nc1ncnc(C)c1C (stereo not drawn) | 21.7 µM (active) | –
Cc1nn2c(c1-c1ccccc1-c1ccccc1)N(CC1CC1)CCC2 | 2.8 µM (active) | –
O=C(c1ccccn1)N1CC(Oc2ccc(-c3noc(C4CC4)n3)cc2)C1 | 17.2 µM (active) | –
COc1ccc(C2Cn3nnc(C(=O)N4CCN(C(=O)c5cccc(Cl)c5)CC4)c3CO2)cc1 (stereo not drawn) | 13.7 µM (active) | –
Cc1noc(C)c1-c1cnc2[nH]cc(CC(=O)N3CCOCC3)c2c1 | 31.4 µM (active) | –

SMILES | Potency | activity change, negative = inhibition
COc1ccc(-c2noc(CC3CCN(C(=O)Cc4ccc(OC)c(OC)c4)CC3)n2)cc1 | 3.43 µM (active) | –
COc1ccc(OCC2(C)COc3ccc(C(=O)Nc4cccnc4)cc3N2)cc1 (stereo not drawn) | 35.3 µM (active) | –
O=C1NCN(Cc2ccc(Cl)cc2)C12CCN(Cc1ccccc1)CC2 | 15.3 µM (active) | –
N#Cc1cccc(CN2CCC(C3=NC(O)c4cc(F)ccc4N3)CC2)c1 (stereo not drawn) | 15.3 µM (active) | –
O=C(c1ccc2cc[nH]c2c1)N1CCC2(CC1)N=C(c1ccc(Cl)cc1)NO2 | 19.3 µM (active) | –
CN1CCN(C(=O)C(C)(C)Oc2nn(Cc3cccc(Cl)c3)c3ccccc23)CC1 | 28 µM (active) | –
Cc1ccc(OCc2nc(C3CCN(C(=O)CCc4nc5ccc(Cl)cc5[nH]4)CC3)no2)cc1 | 24.3 µM (active) | –
O=C(c1ccc(F)cc1Cl)N1CCC(n2cc(-c3nc(-c4ccccc4)no3)nn2)C1 (stereo not drawn) | 4.32 µM (active) | –
COc1cccc(CNC(=O)Cn2c(N(C)Cc3ccccc3)nc(C)cc2=O)c1OC | 24.3 µM (active) | –
CC(C)(C)c1csc(NC(=O)c2ccc3c(c2)OCCN(C2CCC2)C3)n1 | 35.3 µM (active) | –
Cc1cccc(C(=O)N2CCC(Oc3ccc(-c4noc(C(C)C)n4)cc3)C2)c1 (stereo not drawn) | 27.3 µM (active) | –
COc1ccc(S(=O)(=O)N2CCc3c(C(=O)NCCc4ccccn4)cccc32)cc1 | 24.3 µM (active) | –
COc1cccc(NC(=O)Cn2c(N(C)Cc3ccccc3)nc(C)cc2=O)c1 | 10.9 µM (active) | –
Cc1ccc2c(c1)nc1n2[C@@H](CNS(=O)(=O)c2ccccc2)COC1 | 35.3 µM (active) | –
COc1ccc(-c2noc(CC3CCN(C(=O)Cc4ccc(C)cc4)CC3)n2)cc1 | 27.3 µM (active) | –
O=C(c1ccccc1)N1CCC(C(=O)N2CCC(Cc3nc(-c4ccc(F)cc4)no3)CC2)CC1 | 17.2 µM (active) | –
COc1cccc(C2C(C(=O)Nc3ccccc3)=C(C)N=C3SC=C(CC(=O)NCC(C)C)N32)c1 (stereo not drawn) | – | -27.5% (inactive)
O=C(c1ccc(F)cc1F)N1CCN(c2cc(-c3ccc(Cl)cc3)[nH]n2)CC1 | 17.2 µM (active) | –
COc1ccccc1Nc1cnc2ccc(N(C)Cc3cccnc3)nn12 | 31.4 µM (active) | –
Cc1c[nH]c(CN2CCCC(CCc3ccc(F)cc3F)C2)c(C)c1=O (stereo not drawn) | 3.43 µM (active) | –

SMILES | Potency | activity change, negative = inhibition
COc1ccc(CCNC(=O)c2noc(-c3ccc(C)cc3)n2)cc1OC | 24.3 µM (active) | –
O=C(c1cc(F)ccc1Cl)N1CCN(c2cc(-c3ccc(F)cc3)[nH]n2)CC1 | 27.3 µM (active) | –
O=c1[nH]c(C2CCCN(Cc3ccccn3)C2)nn1-c1ccc(Cl)cc1 (stereo not drawn) | 6.85 µM (active) | –
CC(C)c1nncn1C1CCN(S(=O)(=O)c2cccc(Br)c2)CC1 | 19.3 µM (active) | –
Cc1ccc2nc(C3CCCN(Cc4ccc(C#N)cc4)C3)[nH]c(=O)c2c1 (stereo not drawn) | 24.3 µM (active) | –
CC(C)c1noc(-c2cn(C3CCN(C(=O)c4ccc(N(C)C)cc4)C3)nn2)n1 (stereo not drawn) | 15.3 µM (active) | –
O=C1c2cnc(-c3ccc(Cl)cc3)nc2OCCN1Cc1ccccc1 | 35.3 µM (active) | –
COc1ccc(C2Cn3nnc(C(=O)N4CCN(C(=O)c5ccc(C)cc5C)CC4)c3CO2)cc1 (stereo not drawn) | 24.3 µM (active) | –
OC1(Cc2cc(-c3ccccc3)no2)CCN(c2ncncn2)CC1 | 7.69 µM (active) | –
CC1(C(=O)NCc2ccc3c(c2)OCO3)CCc2cnc(NCc3ccccc3)nc21 (stereo not drawn) | 35.3 µM (active) | –
CCc1ccc(C(=O)N2CCN(c3cc(-c4ccc(F)cc4)[nH]n3)CC2)cc1 | 24.3 µM (active) | –
O=[S+]1([O-])NCC2(CCCN(Cc3ccc(C(F)(F)F)cc3)C2)Oc2ncccc21 (stereo not drawn) | 24.3 µM (active) | –
COc1ccc(-c2noc(CC3CCN(C(=O)Cc4ccccc4)CC3)n2)cc1 | 24.3 µM (active) | –
COc1ccc(-c2noc(CC3CCN(C(=O)CC4CCCCC4)CC3)n2)cc1 | 10.9 µM (active) | –
CC1=NS(=O)(=O)N(C)C=C1C(=O)OCc1nc(-c2ccc(C)cc2)no1 | 10.9 µM (active) | –
C1CCC(COCCc2noc(C3CNC3)n2)C1 | 21.7 µM (active) | –
COc1cccc(-c2noc(CC3CCN(C(=O)c4ccc(F)cc4)CC3)n2)c1 | 6.11 µM (active) | –
COc1ccc(CN2C(=O)CO[C@H]3CN(Cc4ccc5c(c4)OCO5)C[C@H]32)cc1 | 31.4 µM (active) | –
